Assay outcomes (PubChem BioAssay)
FMDV inh: High Throughput Screening for Foot and Mouth Disease Virus Antivirals; AID 1159524, 2015; FMDV antiviral cell-based qHTS; 1.2% of 410,000 active; Potency, µM (titrated, usually from 57.9 µM), for the others: top-dose activity change, negative = inhibition, usual class: inhibitors; calls by dose curve; tested in HEK293T cells; also: read-out not given here; nearly all actives have a fitted effect of over 45% in size
Sm TGR inh: qHTS Assay for the Inhibitors of Schistosoma Mansoni Peroxiredoxins; Potency, µM (highest dose often 114 µM), for the others: at the highest dose activity change, negative = inhibition, most hits filed as inhibitors; 3% of 360,000 active; AID 485364, 2010; purified TGR, DTNB reduction, TNB absorbance 405 nm; active = well fitted inhibition curve with a large enough effect; inconclusive = small, poorly fitted or top-dose-only effect; inactive = no such curve, though single readings can be large or run the other way; also: nearly all actives have a fitted effect of over 60% in size
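Kinetic colorimetric format: TGR-catalysed, NADPH-driven DTNB reduction monitored via TNB absorbance. Enzyme dispensed at 20 nM; compound exposure 15 min at room temperature before reaction start.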
Marburg entry inh: qHTS for inhibitors of binding or entry into cells for Marburg Virus | Potency, µM (series often up to 37.8 µM), without a hit: at the top dose activity change, negative = inhibition, most hits filed as inhibitors | Marburg virus pseudotyped entry inhibition, cell reporter | 1.8% of 300,000 active; calls by dose curve; tested in HEK293 cells
VACV Venus inh: qHTS for Stage-Specific Inhibitors of Vaccinia Orthopoxvirus: Venus Reporter Primary qHTS. Vaccinia virus Venus reporter expression, fluorescence. Potency, µM (highest dose often 36.5 µM), for inactives: at the highest dose activity change, negative = inhibition, most hits filed as inhibitors. 0.46% of 330,000 active; calls by dose curve; tested in A549 cells; also: nearly all actives have a fitted effect of over 30% in size
Vaccinia mCherry: qHTS for Stage-Specific Inhibitors of Vaccinia Orthopoxvirus: mCherry Reporter Primary qHTS. 0.63% of 310,000 active. AID 720579, 2013. Vaccinia virus mCherry reporter infection, fluorescence. Potency, µM (doses to about 36.5 µM), for the others: at the top dose activity change, negative = inhibition, most hits filed as inhibitors; calls by dose curve; tested in A549 cells; also: nearly all actives have a fitted effect of over 35% in size
LASV entry inh: qHTS for Inhibitors of binding or entry into cells for Lassa Virus | 1.2% of 300,000 active | AID 540256, 2011 | Potency, µM (highest dose often 37.9 µM), without a hit: at the top dose activity change, negative = inhibition, most hits filed as inhibitors | Lassa virus pseudotype entry inhibition, cell reporter; calls by dose curve; tested in HEK293 cells; also: nearly all actives have a fitted effect of over 50% in size
Starred values were filed as active, the others as inactive; i = inactive; ? = inconclusive; nt = no result given; ! = not active in a repeat; [ ] = remark or other dose. Most compounds without a hit are left out; they make up all but 5.4% or so of the library. % is scaled to controls: 0 for no effect and ±100 for the full control effect; potency is read from the fitted curve at half-maximal effect.

SMILES	FMDV inh	Sm TGR inh	Marburg entry inh	VACV Venus inh	Vaccinia mCherry	LASV entry inh
COc1ccccc1C=C1C(=O)NC(=S)NC1=O	?	nt	13.2%	-9.6%	-11.4%	14.8%
CCOC(=O)c1cc(-c2ccc(F)cc2)n(CCC(=O)Nc2nc3ccc(OC)cc3s2)c1C	?	-9.1%	nt	-29.4%	-16.3%	-10.4%[46.1 µM]
CC(C)C[C@H]1C(=O)N2CCC[C@H]2[C@]2(O)O[C@](NC(=O)[C@@H]3C=C4c5cccc6[nH]c(Br)c(c56)CC4N(C)C3)(C(C)C)C(=O)N12 (stereo partly drawn)	-19.0%	-28.4%	?	?	-20.8%	?
COc1cccc(CNCCO)c1OCc1ccc(Cl)cc1	-22.6%	47.1%	nt	nt	nt	nt
Cc1ccc(-c2nc(CS(=O)CC(=O)NC3CCCC(C)C3C)c(C)o2)cc1 (stereo not drawn)	-0.8%	44.7µM*	-9.9%[46.1 µM]	?	?	-5.2%[46.1 µM]
O=c1[nH]n(-c2ccc(F)cc2)c2ncccc12	1.1%	-1.0%	6.0%	nt	nt	4.5%
O=C(CSc1nc2ccccc2s1)N1CCCCC1	nt	-2.0%	4.5%	-13.1%	-18.8%	20.1%
O=S(=O)(c1ccccc1)c1nc(-c2cccc(Cl)c2)oc1N1CCOCC1	-19.0%	31.6µM*!	?	-3.9%	-18.1%	?
COc1ccc(-c2nc3n(n2)C(c2ccc(OC)cc2)C(C(=O)Nc2cccnc2)=C(C)N3)cc1 (stereo not drawn)	-10.9%	2.1%	-29.7%[46.1 µM]	-7.2%	0.4%	0.7%[46.1 µM]
CC12CN3CC(C)(CN(C1)C3c1cc(Br)ccc1O)C2=O (stereo not drawn)	-20.8%	9.6%	-26.7%	-11.1%	-15.6%	9.8%
CCCCCCSc1cccc(-c2nc3ccc(C)cn3c2NCc2ccccc2)c1	?	-2.3%	nt	-3.0%	i	nt
CNC(=S)Nc1ccc(C(N)=O)cc1	-0.5%	39.8µM*	-1.1%[46.1 µM]	-8.4%	-7.6%	0.5%
CCCc1[nH][nH]c(=O)c1C(c1ccccc1)C(C#N)C#N (stereo not drawn)	-2.0%	2.51µM*	2.1%	-19.5%	-17.4%	-1.2%
CCOc1ccc(-c2nc(S(=O)(=O)c3ccccc3)c(N3CCC(C(N)=O)CC3)o2)cc1	9.5%	35.5µM*	nt	nt	nt	nt
O=S(=O)(NCCNC/C=C/c1ccc(Br)cc1)c1cccc2cnccc12	?	nt	10µM*	?	-12.9%	?
COc1ccccc1/C=C1\C(=O)NC(=S)N(c2ccccc2)C1=O	-0.7%	8.91µM*	nt	nt	nt	nt
COc1cccc(CNc2ccc(C)c(Cl)c2)c1	31.3%	-1.2%	nt	-19.2%	?	nt
O=C(Cc1cccc2ccccc12)NC(NC(=S)Nc1ccccc1Cl)C(Cl)(Cl)Cl (stereo not drawn)	-19.9%	-1.6%	5.62µM*	-22.2%	-15.3%	?
COc1ccc(Oc2ccc(N/C=C3/CCCC3=O)cc2)cc1	-5.6%	-15.0%	-9.4%	-26.1%	-29.8%	1.1%
c1cc(CNc2ccc3c(c2)OCO3)ccn1	22.7%	?	-0.1%	-1.8%	-13.1%	-4.2%
O=S(=O)(c1ccccc1)c1nc(-c2ccccc2)oc1N1CCOCC1	29.3%	8.0%	17.8%[46.1 µM]	1.4%	i	-3.4%[46.1 µM]
O=C(COC(=O)c1ccc2[nH]c3c(c2c1)CCCC3)Nc1ccc(Cl)cc1Cl	-18.3%	3.8%	8.91µM*	-7.5%	i	4.8%
CCOC(=O)c1ccc(N2C(=O)CC(N(C)CCc3ccc(OC)c(OC)c3)C2=O)cc1 (stereo not drawn)	-18.9%	44.7µM*	-12.0%	-6.4%	nt	-7.2%
COc1ccc(C(NC(=O)/C=C/c2ccco2)c2ccc(OC)c(OC)c2)cc1OC	4.1%	8.91µM*	-3.2%	0.0%	i	2.8%
O[C@H]1CN(Cc2cccs2)[C@@H](c2ccc(Cl)cc2)C[C@H]1n1cc(C2CC2)nn1	nt	nt	nt	nt	nt	-23.7%[46.1 µM]
SMILES	FMDV inh	Sm TGR inh	Marburg entry inh	VACV Venus inh	Vaccinia mCherry	LASV entry inh
CC(C)COc1ccc(CSCCNC(=S)Nc2ccccc2)cc1	-12.2%	32.0%	?	10µM*	nt	?
Cc1ccc2nc(-c3cccc(-c4cccc(Cl)c4)c3)c(NCc3ccccc3)n2c1	35.5µM*	3.0%	nt	-24.0%	i	nt
O=C(NCCc1ccccc1)c1cc(-c2ccccc2)c(N2CCOCC2)s1	-2.5%	nt	nt	-9.0%	12.9%	nt
COc1ccccc1CNc1cccc(C)n1	-3.0%	nt	nt	-6.2%	?	nt
CC(=O)c1ccc(NC(=O)Nc2ccc3c(c2)nc(C)n3C)cc1	71.9%	4.3%[57.1 µM]	?	-3.7%	-3.3%	-0.5%
Cc1ccc2[nH]c(=O)c3cc(C(=O)N(C)c4ccc(Br)cc4)sc3c2c1	-22.7%	1.6%	-1.3%[46.1 µM]	-8.9%	-17.4%	nt
CSc1ccc(-c2nc3cccc(C)n3c2Nc2ccc3c(c2)OCO3)cc1	7.7%	5.2%	-0.6%[46.1 µM]	-25.0%	-28.1%	?
NC(Cc1ccc(O)c(O)c1)C(=O)O (stereo not drawn)	-28.3%	nt	nt	0.0%	-15.1%	nt
COc1ccc2cc(C(=O)C3CCCN(C4CCOCC4)C3)ccc2c1 (stereo not drawn)	1.7%	-0.1%	7.94µM*	-22.3%	-23.4%	1.7%[46.1 µM]
COc1cc(/C=C/c2noc(-c3ccccc3O)n2)cc(OC)c1OC	26.9%	-5.0%	17.5%	-17.0%	-14.8%	9.7%
CCOC(=O)CCCCC(=O)c1[nH]c(=O)[nH]c1CSc1nnc2c3cc(Br)ccc3n(C)c2n1	nt	-35.9%	nt	nt	nt	nt
Cc1c(-c2ccccn2)c(=O)[nH]n1-c1ccc(F)cc1	-33.6%	4.7%	8.91µM*	-4.1%	i	-27.0%[46.1 µM]
O=C(O)Cc1ccc(C(=O)CSc2ccccc2)s1	-4.8%	20µM*	nt	nt	nt	nt
CCOC(=O)/C=C/C(=O)OCC(=O)Nc1ccc(C)cc1	-15.7%	12.6µM*	11.8%	-1.0%	-22.4%	12.7%
COc1ccc(-c2ccc(CCC(=O)O)n2CC(C)C)cc1	-6.7%	10µM*	-4.4%	nt	nt	?
CC(C)c1ccc(N=Nc2c(O)[nH]c(=O)[nH]c2=O)cc1	43.7%	-0.1%	nt	nt	nt	nt
CC(=O)C1=NN(c2ccccc2)C(c2cccs2)N1c1ccc(N(C)C)cc1 (stereo not drawn)	15.8µM*	0.0%	?	nt	nt	20.6µM*
CCCCOc1ccc(CSCCNC(=S)Nc2ccccc2)cc1	0.0%	4.2%	-17.9%	-17.9%	-27.0%	?
Cc1ccc(CNc2ccc3c(c2)OCO3)cc1	15.2%	44.7µM*	?	nt	nt	-22.5%
